About 410 targets per protein were measured; listed, in parts, are those with the strongest signals and a random draw of the rest.
How the values were obtained:
Assay in all cases: glycan array binding signal (z-score within array); higher = stronger binding
Settings in all cases: glycan notation: IUPAC condensed, linker removed
[1] = biological target: Fuc(a1-2)Gal(b1-3)GlcNAc(b1-2)Man(a1-3)[Fuc(a1-2)Gal(b1-3)GlcNAc(b1-2)Man(a1-6)]Man(b1-4)GlcNAc(b1-4)GlcNAc
Outline: (§1)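 Negative Z-scores can be read as non-binding. The Z-score is calculated within each array and then averaged across arrays of one protein sequence at different concentrations or buffers and across linkers. Arrays, 3228 in all, were curated from the Consortium for Functional Glycomics database and kept only where the protein sequence was available.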

[2] = biological target: Fuc(a1-2)Gal(b1-3)GlcNAc(b1-3)[Fuc(a1-3)[Gal(b1-4)]GlcNAc(b1-6)]Gal(b1-4)Glc
Outline: as §1

[3] = biological target: Fuc(a1-2)Gal(b1-3)GlcNAc(b1-3)[Gal(b1-4)GlcNAc(b1-6)]Gal(b1-4)Glc
Outline: as §1

Fuc(a1-2)[Gal(a1-3)]Gal = biological target: Fuc(a1-2)[Gal(a1-3)]Gal
Outline: as §1

[4] = biological target: Fuc(a1-2)[Gal(a1-3)]Gal(b1-4)[Fuc(a1-3)]Glc
Outline: as §1

[5] = biological target: Fuc(a1-2)[GalNAc(a1-3)]Gal(b1-4)GlcNAc
Outline: as §1

[6] = biological target: Fuc(a1-2)[GalNAc(a1-3)]Gal(b1-4)GlcNAc(b1-3)Gal(b1-4)GlcNAc
Outline: as §1

[7] = biological target: Fuc(a1-3)[Gal(b1-4)]GlcNAc(b1-2)Man(a1-3)[Fuc(a1-3)[Gal(b1-4)]GlcNAc(b1-2)Man(a1-6)]Man(b1-4)GlcNAc(b1-4)GlcNAc
Outline: as §1

[8] = biological target: Gal(a1-4)Gal(b1-4)GlcNAc(b1-2)Man(a1-3)[Gal(a1-4)Gal(b1-4)GlcNAc(b1-2)Man(a1-6)]Man(b1-4)GlcNAc(b1-4)GlcNAc
Outline: as §1

Gal(b1-3)GlcNAc = biological target: Gal(b1-3)GlcNAc
Outline: as §1

[9] = biological target: Gal(b1-3)GlcNAc(b1-3)Gal(b1-3)GlcNAc
Outline: as §1

[10] = biological target: Gal(b1-3)GlcNAc(b1-3)Gal(b1-4)GlcNAc
Outline: as §1

[11] = biological target: Gal(b1-3)[Fuc(a1-4)]GlcNAc(b1-3)Gal(b1-3)[Fuc(a1-4)]GlcNAc
Outline: as §1

[12] = biological target: Gal(b1-4)GlcNAc(b1-2)Man(a1-6)[GlcNAc(b1-2)Man(a1-3)]Man(b1-4)GlcNAc(b1-4)GlcNAc
Outline: as §1

[13] = biological target: Gal(b1-4)GlcNAc(b1-3)[Gal(b1-4)GlcNAc(b1-6)]GalNAc
Outline: as §1

Gal6S(b1-3)GlcNAc = biological target: Gal6S(b1-3)GlcNAc
Outline: as §1

[14] = biological target: GalNAc(a1-3)GalNAc(a1-3)Gal(a1-4)Gal(b1-4)GlcNAc
Outline: as §1

Glc(b1-4)Glc = biological target: Glc(b1-4)Glc
Outline: as §1

GlcA(b1-3)Gal = biological target: GlcA(b1-3)Gal
Outline: as §1

[15] = biological target: GlcNAc(a1-3)Gal(b1-4)GlcNAc
Outline: as §1

[16] = biological target: GlcNAc(b1-2)Man(a1-3)[GlcNAc(b1-2)Man(a1-6)]Man(b1-4)GlcNAc(b1-4)GlcNAc
Outline: as §1

[17] = biological target: GlcNAc(b1-2)Man(a1-3)[GlcNAc(b1-2)Man(a1-6)]Man(b1-4)GlcNAc(b1-4)[Fuc(a1-6)]GlcNAc
Outline: as §1

[18] = biological target: GlcNAc(b1-2)Man(a1-3)[GlcNAc(b1-4)][GlcNAc(b1-2)Man(a1-6)]Man(b1-4)GlcNAc(b1-4)GlcNAc
Outline: as §1

[19] = biological target: GlcNAc(b1-2)[GlcNAc(b1-6)]Man(a1-6)[GlcNAc(b1-2)Man(a1-3)]Man(b1-4)GlcNAc(b1-4)GlcNAc
Outline: as §1

[20] = biological target: GlcNAc(b1-2)[GlcNAc(b1-6)]Man(a1-6)[GlcNAc(b1-2)Man(a1-3)][GlcNAc(b1-4)]Man(b1-4)GlcNAc(b1-4)GlcNAc
Outline: as §1

GlcNAc(b1-3)Gal = biological target: GlcNAc(b1-3)Gal
Outline: as §1

GlcNAc3Prop(b1-4)GlcNAc = biological target: GlcNAc3Prop(b1-4)GlcNAc
Outline: as §1

[21] = biological target: Man(a1-3)[Man(a1-6)]Man(a1-6)[Man(a1-3)]Man(b1-4)GlcNAc(b1-4)GlcNAc
Outline: as §1

Neu5Ac(a2-3)Gal = biological target: Neu5Ac(a2-3)Gal
Outline: as §1

[22] = biological target: Neu5Ac(a2-3)Gal(b1-4)[Fuc(a1-3)]GlcNAc(b1-3)GalNAc
Outline: as §1

[23] = biological target: Neu5Ac(a2-3)Gal(b1-4)[Fuc(a1-3)]GlcNAc(b1-6)[Neu5Ac(a2-3)Gal(b1-3)]GalNAc
Outline: as §1

Neu5Ac(a2-6)Gal = biological target: Neu5Ac(a2-6)Gal
Outline: as §1

[24] = biological target: Neu5Ac(a2-6)Gal(b1-3)GlcNAc(b1-3)[Gal(b1-4)GlcNAc(b1-6)]Gal(b1-4)Glc
Outline: as §1

[25] = biological target: Neu5Ac(a2-6)Gal(b1-4)GlcNAc(b1-2)Man(a1-6)[GlcNAc(b1-2)Man(a1-3)]Man(b1-4)GlcNAc(b1-4)GlcNAc
Outline: as §1

[26] = biological target: Neu5Ac(a2-6)Gal(b1-4)GlcNAc(b1-3)Gal(b1-4)GlcNAc(b1-3)Gal(b1-4)GlcNAc
Outline: as §1

[27] = biological target: Neu5Ac(a2-6)GalNAc(b1-4)GlcNAc
Outline: as §1

[28] = biological target: Neu5Ac(a2-6)GlcNAc(b1-4)GlcNAc
Outline: as §1

[29] = biological target: Neu5Ac(a2-8)Neu5Ac(a2-3)Gal(b1-4)Glc
Outline: as §1

[30] = biological target: Neu5Ac9Ac(a2-6)Gal(b1-4)GlcNAc
Outline: as §1

[31] = biological target: Neu5Gc(a2-3)Gal(b1-4)GlcNAc
Outline: as §1

B1: LSectin (Mus musculus), Q8BNX1 (protein)
chain: MNTGEYNKLGSAIEEVSRGQLGRWECYKQRLFFLVLALLVATVLWALILSTLLSSASSKLRVLLSHQDLLRTNASEQKMTLSSLKDDIGACRNCCSVTKAQLQTTLAEFKDIQAKLMEQESILKELQERVTQDLAKASRDRENIRSELFQALEAVKRQNSSCEQCPPSWLPFQGSCYYFSETQATWDTAQSYCGGQGAHLVIVRGLNEQGFLSQHTRGRGYWLGLRAVRHLNKIQGYRWVDGASLNFSHWNSGEPNDSRGHEDCIMMLHSGLWNDAPCTNERDGWICEKRSSCY
glycan array binding signal (z-score) [1]: -0.18
glycan array binding signal (z-score) [2]: -0.187
glycan array binding signal (z-score) [3]: -0.188
glycan array binding signal (z-score) (Fuc(a1-2)[Gal(a1-3)]Gal): -0.145
glycan array binding signal (z-score) [4]: -0.124
glycan array binding signal (z-score) [5]: -0.176
glycan array binding signal (z-score) [6]: -0.185
glycan array binding signal (z-score) [7]: -0.158
glycan array binding signal (z-score) [8]: -0.18
glycan array binding signal (z-score) (Gal(b1-3)GlcNAc): -0.132
glycan array binding signal (z-score) [9]: -0.18
glycan array binding signal (z-score) [10]: -0.175
glycan array binding signal (z-score) [11]: -0.172
glycan array binding signal (z-score) [12]: 4.08
glycan array binding signal (z-score) [13]: -0.192
glycan array binding signal (z-score) (Gal6S(b1-3)GlcNAc): -0.188
glycan array binding signal (z-score) [14]: -0.19
glycan array binding signal (z-score) (Glc(b1-4)Glc): -0.17
glycan array binding signal (z-score) (GlcA(b1-3)Gal): -0.169
glycan array binding signal (z-score) [15]: -0.14
glycan array binding signal (z-score) [16]: 6.38
glycan array binding signal (z-score) [17]: 5.47
glycan array binding signal (z-score) [18]: 7.84
glycan array binding signal (z-score) [19]: 4.99
glycan array binding signal (z-score) [20]: 7.22
glycan array binding signal (z-score) (GlcNAc(b1-3)Gal): -0.164
glycan array binding signal (z-score) (GlcNAc3Prop(b1-4)GlcNAc): -0.168
glycan array binding signal (z-score) [21]: -0.172
glycan array binding signal (z-score) (Neu5Ac(a2-3)Gal): -0.148
glycan array binding signal (z-score) [22]: -0.154
glycan array binding signal (z-score) [23]: -0.181
glycan array binding signal (z-score) (Neu5Ac(a2-6)Gal): -0.118
glycan array binding signal (z-score) [24]: -0.187
glycan array binding signal (z-score) [25]: 4.19
glycan array binding signal (z-score) [26]: -0.182
glycan array binding signal (z-score) [27]: 3.69
glycan array binding signal (z-score) [28]: -0.18
glycan array binding signal (z-score) [29]: -0.158
glycan array binding signal (z-score) [30]: -0.16
glycan array binding signal (z-score) [31]: -0.156

Source: the supplement of paper PMC8728848
